Experimental data from ChEMBL document CHEMBL1201862, “PubChem BioAssay data set” (2004).
The whole screen tested about 400,000 compounds, of which about 2,100 (0.53%) were called active. Roughly 14% stayed inconclusive and do not appear here. The rule behind the calls is not given here. For the sample, actives were picked, then their nearest neighbours and some compounds at random.

target: Ataxin-2 (Homo sapiens) (UniProt Q99700); assay: qHTS for Inhibitors of ATXN expression.; assay type: functional
Sequence (Q99700 whole entry): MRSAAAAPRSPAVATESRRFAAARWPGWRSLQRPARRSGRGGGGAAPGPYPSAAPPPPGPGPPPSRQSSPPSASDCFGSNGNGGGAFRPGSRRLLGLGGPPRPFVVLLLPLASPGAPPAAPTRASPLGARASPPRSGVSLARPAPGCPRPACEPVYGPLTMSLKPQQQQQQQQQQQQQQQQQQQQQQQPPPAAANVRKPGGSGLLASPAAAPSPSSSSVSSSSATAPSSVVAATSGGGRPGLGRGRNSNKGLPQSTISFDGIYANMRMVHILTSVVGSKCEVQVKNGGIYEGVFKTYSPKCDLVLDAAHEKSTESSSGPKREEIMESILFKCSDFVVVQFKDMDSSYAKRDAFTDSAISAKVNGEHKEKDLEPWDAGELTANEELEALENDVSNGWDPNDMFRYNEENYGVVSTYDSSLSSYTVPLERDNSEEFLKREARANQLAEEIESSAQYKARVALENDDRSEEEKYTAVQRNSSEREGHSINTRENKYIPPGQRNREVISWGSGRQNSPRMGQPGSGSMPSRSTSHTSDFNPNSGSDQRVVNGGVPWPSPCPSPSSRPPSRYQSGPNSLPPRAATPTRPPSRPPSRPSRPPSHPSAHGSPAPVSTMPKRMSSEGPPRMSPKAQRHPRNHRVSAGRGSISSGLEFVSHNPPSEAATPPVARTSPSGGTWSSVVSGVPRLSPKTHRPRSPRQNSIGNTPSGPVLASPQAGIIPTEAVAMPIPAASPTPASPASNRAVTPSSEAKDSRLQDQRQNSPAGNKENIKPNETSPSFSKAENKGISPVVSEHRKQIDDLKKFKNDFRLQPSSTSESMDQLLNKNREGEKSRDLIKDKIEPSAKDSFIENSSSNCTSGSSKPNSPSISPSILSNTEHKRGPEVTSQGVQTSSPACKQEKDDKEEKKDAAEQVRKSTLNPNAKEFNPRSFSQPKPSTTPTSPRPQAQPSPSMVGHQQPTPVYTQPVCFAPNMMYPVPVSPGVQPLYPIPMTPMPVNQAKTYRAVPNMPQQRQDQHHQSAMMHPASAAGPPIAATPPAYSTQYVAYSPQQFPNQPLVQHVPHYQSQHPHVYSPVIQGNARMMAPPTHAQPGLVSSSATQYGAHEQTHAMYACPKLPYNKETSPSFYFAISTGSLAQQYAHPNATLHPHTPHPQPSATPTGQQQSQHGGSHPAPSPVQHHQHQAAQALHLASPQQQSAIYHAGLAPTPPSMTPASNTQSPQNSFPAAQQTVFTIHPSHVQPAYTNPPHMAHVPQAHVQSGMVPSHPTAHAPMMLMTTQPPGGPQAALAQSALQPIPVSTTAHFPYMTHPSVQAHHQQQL

Compound	Potency
NC(c1csc(NC(=O)Nc2cccc(C(F)(F)F)c2)n1)C1CCCCC1 (stereo unspecified)	28.2 µM (active)
COc1ccc(CNCCC(c2ccc(OC(C)C)cc2)C(C)C)cc1OC (stereo unspecified)	25.1 µM (active)
O=C(CSc1nc2ccccc2n1Cc1ccc(Cl)cc1)N/N=C/c1ccc(C(=O)O)cc1	inactive
Nc1ccc(C#Cc2ccc3c(=O)c4ccccc4oc3c2)cc1	inactive
CC(C)c1ccccc1NC(=O)CN1C(=O)c2cccc3cccc1c23	inactive
CCCCN1CC(c2nc3ccccc3n2CCCCOc2ccc(C)c(C)c2)CC1=O (stereo unspecified)	39.8 µM (active)
Cc1ccc(C)c(NC(=O)c2cc3ccccc3o2)c1	inactive
Cc1nn2c(NC(C)C)c3c(nc2c1-c1ccccc1)CCC3	inactive
Nc1ccc2nn(-c3ccc(F)cc3)nc2c1	inactive
CCSc1ccc(-c2nn(-c3ccccc3)cc2/C=C(/C#N)C(=O)NCCCOC)cc1	inactive
CC1CCC2C(=O)N(c3ccc(C(=O)Oc4cccc5cccnc45)cc3)C(=O)C2C1 (stereo unspecified)	inactive
CCN1CCN(S(=O)(=O)c2ccc3c4c(cccc24)C(=O)N3CC)CC1	inactive
Cc1c(CCC(=O)O)c(=O)oc2c(C)c3occ(-c4ccc(Cl)cc4)c3cc12	inactive
c1ccc(N2N=C(c3cccs3)CC2c2ccco2)cc1 (stereo unspecified)	inactive
Cc1cccc(Cn2ncc(Cl)c(Cl)c2=O)c1	39.8 µM (active)
O=C(NCc1nnc(S)n1-c1cccc(C(F)(F)F)c1)c1ccc(S(=O)(=O)N2CCCCC2)cc1	inactive
CCCc1nnc(SCC(=O)Nc2cccc(Cl)c2Cl)o1	inactive
COc1ccc(-c2cc(-c3cccs3)c(C#N)c(SCC(=O)NCc3ccccc3OC)n2)cc1	35.5 µM (active)
CC(C)Oc1ccc(C(CCN)C2CCCCC2)cc1 (stereo unspecified)	25.1 µM (active)
C=CCNC(=O)c1cc2c(=O)n3ccccc3nc2s1	inactive
CCOc1ccc(CCNC(=O)CSCc2ccc(C)cc2)cc1OCC	inactive
Nc1c(C(=O)CSc2nnc(Nc3ccc(F)cc3)s2)c(=O)[nH]c(=O)n1C1CC1	inactive
CN(C(=O)/C=C/c1ccc([N+](=O)[O-])s1)c1ccccc1	33.6 µM (active)
Cc1ccc(C(=O)N/C(=C/c2ccc(-c3ccc([N+](=O)[O-])cc3)o2)C(=O)NCCCN(C)C)cc1	inactive
NC(=O)C[n+]1cccc(C(=O)Nc2ccccc2)c1	inactive
c1ccc(CN2CCC(Nc3nc(-c4cccs4)nc4ccccc34)CC2)cc1	31.6 µM (active)

Compound	Potency
CCc1ccc(C(=O)Cn2ccsc2=N)cc1	inactive
Cc1nn(Cc2ccc(Cl)cc2Cl)c(C)c1NC(=O)CCl	25.1 µM (active)
COc1ccccc1OCc1nnc(SCC(=O)N2CCCCC2)o1	inactive
COc1cc(OC)c(OC)cc1/C=C1\Oc2cc(OCC(=O)N3Cc4ccccc4C[C@H]3C(=O)O)ccc2C1=O	inactive
CC(C)(C)OC(=O)NCC(=O)Oc1cc2oc(=O)cc(-c3ccccc3)c2cc1Cl	inactive
Cn1c(Cl)cnc1C1CC(=O)c2cc(Cl)ccc2O1 (stereo unspecified)	39.8 µM (active)
CCCCCCc1cc2cc(-c3nnc(-c4cc(OC)c(OC)c(OC)c4)o3)c(=O)oc2cc1O	inactive
CC(=O)c1ccc(NS(=O)(=O)c2ccc3c(c2)N(C(C)=O)CCO3)cc1	inactive
COC(=O)c1nc2n(n1)C(c1cc(OC)ccc1OC)C=C(c1ccc(Br)cc1)N2 (stereo unspecified)	inactive
CCc1cc2c(CN3CCN(CC)CC3)cc(=O)oc2cc1O	inactive
COc1ccc(NC(=O)c2cc3ccccc3cc2O)cc1	inactive
CCN(CC)c1ccc2cc(-c3nnc(-c4ccncc4)o3)c(=O)oc2c1	inactive
CCc1ccc2c(c1)/C(=C/C(=O)c1cccs1)C(=O)N2	20 µM (active)
Cc1cccc(-n2nc(C)c3c2N=C2CCCC(O)=C2C3c2ccccn2)c1 (stereo unspecified)	inactive
CCCSc1nc2c(c(=O)[nH]c(=O)n2C)n1Cc1ccccc1	inactive
CN(C)c1ccc(NC2=C(Cl)C(=O)c3ccccc3C2=O)cc1	25.1 µM (active)
Cc1ccc(N2C(=O)c3[nH]nc(-c4ccc(Cl)cc4)c3C2c2ccc(F)cc2)cc1 (stereo unspecified)	39.8 µM (active)
O=C(NOC(=O)c1c(F)cccc1Cl)c1ccc(Cl)c(Cl)c1	inactive
CSc1nc(C(=O)NCc2nc(-c3cccc(NC(=O)c4ccccn4)c3)oc2C)cs1	inactive
Cc1[nH]c2ccccc2c1C1=CC(=O)C=CC1=O	39.8 µM (active)
CCCn1c(/C=C/c2cc[n+](C)cc2)nc2ccccc21	inactive
CC(=O)N(Cc1ccccc1)c1ncc2c(n1)c(=O)c(C#N)c1ccccn12	inactive
Cc1nn(-c2ccccc2)nc1C(=O)NNC(=O)c1cccc2ccccc12	inactive
Cc1ccc2oc(Nc3nc(C)c(C)c(C)n3)nc2c1	inactive
O=c1c(O)c(-c2ccccc2)oc2ccccc12	inactive
CCCCCCn1c(=O)n2n(c1=O)[C@@H]1CN(S(=O)(=O)c3ccc(C)cc3)C[C@]1(O)[C@@H](OC(=O)NC1CCCC1)C2	44.7 µM (active)

Compound	Potency
CN[C@H]1C[C@H]2c3[nH]c4ccc(-c5cccc(C)c5)cc4c3CCN2C[C@H]1[C@H](C)O	39.8 µM (active)
COc1ccc2cc(CNCCOCCOCCNCc3ccc4cc(OC)ccc4c3)ccc2c1	29.9 µM (active)
Cc1ccc(-c2nc3ccccc3c(=O)o2)cc1	inactive
Cc1nc2nc(-c3ccc(F)cc3)cn2nc1C	inactive
CC(C)(C)C(=O)Cn1ncc(Br)c(Br)c1=O	15.8 µM (active)
CN(C)C(=O)c1cccc(-c2cnc3c(NC=O)cc(-c4cccc(C(F)(F)F)c4)cn23)c1	39.8 µM (active)
C=CC[C@H](CC(=O)N(CCO)Cc1ccccc1)C(=O)N[C@H](COC(=O)[C@@H](CC=C)CC(=O)OC(C)(C)C)Cc1ccccc1	35.5 µM (active)
O=C(c1ccc(-n2c(SCc3cc(F)ccc3F)nc3ccccc3c2=O)cc1)N1CCOCC1	inactive
COC(=O)c1cccc(C(=O)NCc2nc(-c3cccc(NC(=O)c4ccoc4C)c3)oc2C)c1	31.6 µM (active)
O=[N+]([O-])c1ccc(/C=N/Nc2ncc(-c3ccccc3)cn2)cc1	inactive
COCCN=C(NS(=O)(=O)c1cccs1)c1ccccc1Cl	inactive
C(=Cc1c[nH]c2ccccc12)c1ccc2ccccc2n1	inactive
O=C(Cc1ccccc1)Nc1nc(-c2ccc(F)c(F)c2)cs1	inactive
Cc1ccc(/C=C2\Oc3c(ccc(O)c3CN3CCN(C)CC3)C2=O)cc1	inactive
O=C(Cn1ncc(Cl)c(Cl)c1=O)N1CCc2ccccc21	7.52 µM (active)
CN1/C(=C/C(=O)c2nc(S(C)(=O)=O)ncc2Cl)C(C)(C)c2ccccc21	31.6 µM (active)
O=C(NC1CCCC1)c1cccc2c1C(=O)c1ccc(/C=C/c3ccccc3)cc1S2(=O)=O	inactive
CCC1Cc2c(nc(N)c3c(N)nc(N4CCOCC4)c(C#N)c23)O1 (stereo unspecified)	inactive
N#C/C(=C\c1cc(Cl)cc(Cl)c1O)C(=O)NC1CCCCC1	inactive
Cc1c(CCC(=O)NCCc2ccccc2)c(=O)oc2cc(O)ccc12	inactive
Cc1cc(Br)ccc1SCC(=O)OC/C(O)=C(\C#N)c1nc2ccccc2[nH]1	11.2 µM (active)
Nc1ccc(Br)c2cccnc12	inactive
COC(=O)C1=NN(c2ccc(C)cc2)C2C(=O)N(c3ccccc3OC)C(=O)C12 (stereo unspecified)	inactive
COc1ccc(CN(C)C(C)C(=O)N(C)CC(=O)Nc2ccc(C)cc2)cc1F (stereo unspecified)	inactive
CC(C)C[C@H](NC(=O)c1[nH]cnc1C(=O)Nc1ccc(CNC(=O)OC(C)(C)C)cc1)C(=O)OC(C)(C)C	28.2 µM (active)
CCCCn1nc(NC(=O)c2cccs2)c2cc3cc(OC)ccc3nc21	inactive

Compound	Potency
O=C(NN/C=C1/C(=O)N(c2ccc(Cl)cn2)C(=O)c2ccccc21)C1CC1	inactive
COc1ccc(-c2cc(Cl)cc3c(=O)c4ccccc4n(C)c23)cc1F	inactive
CC1(C(=O)OCC(=O)Nc2cc(S(=O)(=O)N3CCOCC3)ccc2Cl)CC1(Cl)Cl (stereo unspecified)	inactive
CC1=C(C(=O)N(C(C)C)C(C)C)CC(CC(=O)NCCCCc2ccccc2)C(=O)N1CCC1=CCCCC1 (stereo unspecified)	39.8 µM (active)
Nc1ccccc1SC(CC(=O)c1ccccc1)c1cccc([N+](=O)[O-])c1 (stereo unspecified)	2.82 µM (active)
COc1ccc(C2CC(c3ccc(C(F)(F)F)cc3)=NN2c2ccc(S(N)(=O)=O)cc2)cc1 (stereo unspecified)	inactive
CCN(CC)c1cc(C)c2cc(NC(=O)c3ccc(Br)o3)ccc2n1	35.5 µM (active)
Clc1ncccc1OCc1ccccc1	inactive
C/C(=N\NC(=O)C1(C)CC1(Br)Br)c1cccc(NC(=O)c2ccc(C)o2)c1 (stereo unspecified)	35.5 µM (active)
COc1cc2c(cc1OC)C1=C(C#N)CC/C(=N\S(=O)(=O)c3ccccc3)N1CC2	inactive
CCOC(=O)C1(CC2CCCCO2)CCN(S(=O)(=O)c2ccccc2)CC1 (stereo unspecified)	inactive
Cc1ccc(O)c(C(=O)CC(=O)c2ccccc2Cl)c1	inactive
COc1ccc(C2c3ccc4ccccc4c3Oc3ncn(CCCO)c(=N)c32)cc1 (stereo unspecified)	35.5 µM (active)
C[C@@H]1CN([C@H](C)CO)S(=O)(=O)c2ccc(C#Cc3ccccc3F)cc2O[C@@H]1CN(C)C(=O)Cc1ccccc1	25.1 µM (active)
C=CCn1c(N)c(C(=O)NCC2CCCO2)c2nc3ccccc3nc21 (stereo unspecified)	inactive
CCOC(=O)CC1c2nc3ccccc3cc2CN1C(=O)OCC (stereo unspecified)	inactive
Cc1cc(-c2cccs2)c2c(N)c(C(=O)c3ccc4c(c3)OCO4)sc2n1	inactive
CCOCCCn1c(=N)c(C(=O)NCc2cccnc2)cc2c(=O)n3cc(C)ccc3nc21	inactive
O=C(CSc1nnc(-c2ccccc2F)n1C1CC1)Nc1ccc2[nH]c(O)nc2c1	inactive
CC1=CC(=O)C=C(C)C1=NOC(=O)/C=C\c1ccccc1	inactive
O=C(CSc1nc(O)c2ccccc2n1)Nc1ccc(N2CCOCC2)c(Cl)c1	inactive
O=C(CCN1CCCC1Cc1ccccc1)c1ccc2c(c1)OCCO2 (stereo unspecified)	31.6 µM (active)
O=c1cc(CSc2nc(O)c3ccccc3n2)c2ccc(O)cc2o1	inactive
